From PubChem BioAssay (NCI)
The panel holds about 79,000 compounds, 15% with a hit somewhere; the sample as a whole holds those more often. Activity calls are given as the source filed them. No stated cut-off is given here; in the data, active means growth inhibition above about 70%; inactive means the rest.

Tests used:
[1] = NCI Yeast Anticancer Drug Screen. Data for the rad52 strain (AID 147);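 further: 0% = growth of vehicle-treated control cultures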; conditions: S. cerevisiae rad52 mutant growth inhibition, active compounds read high
How it was run: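 Yeast strain carrying a DNA damage repair alteration was exposed to test compounds. Growth inhibition was measured relative to vehicle-treated controls.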

[2] = NCI Yeast Anticancer Drug Screen. Data for the wt1 strain (AID 149);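 further: 0% = growth of vehicle-treated wt1 cultures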; conditions: S. cerevisiae wt1 strain (SPY 50644) growth inhibition, active compounds read high
How it was run: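 Compounds are added to wt1 yeast cultures. Growth is then measured. Inhibition is expressed relative to vehicle-treated controls.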

[3] = NCI Yeast Anticancer Drug Screen. Data for the rad50EPP+ strain (AID 151);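 further: 0% = growth of vehicle-treated control cultures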; conditions: S. cerevisiae rad50 mutant strain, active compounds read high
How it was run: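 Yeast strain carrying rad50 alteration (rad50EPP+) exposed to compounds; growth inhibition measured relative to vehicle-treated controls.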

[4] = NCI Yeast Anticancer Drug Screen. Data for the mgt1 strain (AID 153); conditions: S. cerevisiae mgt1 mutant growth inhibition, active compounds read high
How it was run: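 Yeast mgt1 strain (DNA repair/cell-cycle alteration panel) exposed to compounds; growth inhibition measured relative to vehicle-treated controls.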

[5] = NCI Yeast Anticancer Drug Screen. Data for the rad50 strain (AID 155);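 further: 0% = growth of vehicle-only cultures of the same strain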; conditions: S. cerevisiae rad50 strain growth inhibition, active compounds read high
How it was run: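 Inhibition values express reduced yeast growth in compound-treated cultures relative to vehicle-treated controls.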

[6] = NCI Yeast Anticancer Drug Screen. Data for the mec2-1 strain (AID 157); conditions: S. cerevisiae mec2-1 strain, active compounds read high
How it was run: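 mec2-1 yeast strain, carrying an alteration in DNA damage repair or cell cycle control, was exposed to compounds; growth inhibition was measured relative to vehicle-treated controls.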

[7] = NCI Yeast Anticancer Drug Screen. Data for the rad14 strain (AID 159);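 further: 0% = growth of vehicle-treated control cultures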; conditions: S. cerevisiae rad14 strain growth inhibition, active compounds read high
How it was run: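 A mutant yeast strain defective in DNA damage repair is treated with compound; inhibition of its growth is scored against untreated, vehicle-exposed cultures.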

[8] = NCI Yeast Anticancer Drug Screen. Data for the sgs1 mgt1 strain (AID 161);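 further: 0% = growth of cultures given vehicle only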; conditions: S. cerevisiae sgs1 mgt1 strain, active compounds read high
How it was run: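 Percent growth inhibition was derived by comparing compound-exposed mutant yeast with vehicle-exposed cultures. The strain carries alterations in DNA damage repair.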

[9] = NCI Yeast Anticancer Drug Screen. Data for the CLN2oe strain (AID 163);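 further: 0% = growth of vehicle-only control cultures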; conditions: S. cerevisiae CLN2oe strain, active compounds read high
How it was run: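 Yeast cells carrying a defined cell-cycle control alteration were exposed to test compounds. Growth inhibition was scored against vehicle-treated control cultures.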

[10] = NCI Yeast Anticancer Drug Screen. Data for the cln2 rad14 strain (AID 165);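 further: 0% = growth equal to vehicle treated cultures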; conditions: S. cerevisiae cln2 rad14 strain, active compounds read high
How it was run: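 Yeast carrying cln2 and rad14 alterations (cell cycle control and DNA damage repair) were exposed to compounds. Growth inhibition was measured against vehicle-treated controls.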

[11] = NCI Yeast Anticancer Drug Screen. Data for the bub3 strain (AID 167); conditions: S. cerevisiae bub3 mutant strain, active compounds read high
How it was run: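 Steps: expose the mutant yeast strain to compound; grow alongside vehicle-treated cultures; measure growth; express inhibition against the vehicle cultures.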

[12] = NCI Yeast Anticancer Drug Screen. Data for the wt2 strain (AID 169);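 further: 0% = growth of vehicle-treated yeast cultures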; conditions: S. cerevisiae wt2 strain growth inhibition, active compounds read high
How it was run: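 Yeast cells were exposed to test compounds, and growth inhibition was measured relative to vehicle-treated controls.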

[13] = NCI Yeast Anticancer Drug Screen. Data for the mlh1 strain (AID 171);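 further: 0% = growth of vehicle-treated control cultures of the same strain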; conditions: S. cerevisiae mlh1 strain growth inhibition, active compounds read high
How it was run: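 Yeast carrying a defined genetic alteration in DNA damage repair or cell cycle control were exposed to test compounds. Growth inhibition was measured relative to vehicle-treated controls.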

[14] = NCI Yeast Anticancer Drug Screen. Data for the sgs1 strain (AID 173);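 further: 0% = growth of vehicle-only control cultures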; conditions: S. cerevisiae sgs1 mutant, active compounds read high
How it was run: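 Yeast mutant strains carrying defined defects in DNA damage repair or cell cycle control were exposed to test compounds. Growth inhibition was scored against vehicle-treated controls.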

[15] = NCI Yeast Anticancer Drug Screen. Data for the mlh1 rad18 strain (AID 175); conditions: S. cerevisiae mlh1 rad18 strain growth inhibition, active compounds read high
How it was run: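 Growth inhibition of the yeast strain was measured after compound exposure and expressed relative to vehicle-treated controls. The strain carries defined defects in DNA damage repair.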

[16] = NCI Yeast Anticancer Drug Screen. Data for the rad18 strain (AID 177); conditions: S. cerevisiae rad18 mutant growth inhibition, active compounds read high
How it was run: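 Yeast carrying a defined DNA damage repair alteration were exposed to compounds. Growth inhibition was expressed relative to vehicle-treated controls.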

[17] = at 5.0 µM (retest, dose inferred, filed as 0.5)
[18] = at 50.0 µM (retest, dose inferred, filed as 5.0)

Measured: growth inhibition

Cc1ccc(NCCNCCO)c2c(=O)c3cc(O)ccc3sc12
inactive: [1]; at 1.2 µM -5% | [1]; at 3.7 µM 12% | [1]; at 11.0 µM 30% | [2]; at 1.2 µM 10% | [2]; at 3.7 µM -9% | [2]; at 11.0 µM -5% | [2]; at 33.0 µM -1% | [2]; at 100.0 µM 18% | [3]; at 1.2 µM 12% | [3]; at 3.7 µM 22% | [3]; at 11.0 µM 25% | [3]; at 33.0 µM 36% | [3]; at 100.0 µM 51% | [4]; at 1.2 µM -10% | [4]; at 3.7 µM 1% | [4]; at 11.0 µM -11% | [4]; at 33.0 µM -1% | [5]; at 1.2 µM 4% | [5]; at 3.7 µM 4% | [5]; [17] 49% | [5]; at 11.0 µM 28% | [6]; at 1.2 µM 5% | [6]; at 3.7 µM -13% | [6]; [17] 21% | [6]; at 11.0 µM -11% | [6]; at 33.0 µM -10% | [6]; at 100.0 µM 58% | [7]; at 1.2 µM -18% | [7]; at 3.7 µM -4% | [7]; at 11.0 µM -2% | [7]; at 33.0 µM 0% | [8]; [17] 8% | [9]; at 1.2 µM 6% | [9]; at 3.7 µM 14% | [9]; at 11.0 µM 24% | [9]; at 33.0 µM 23% | [10]; [17] 17% | [11]; at 1.2 µM -24% | [11]; at 3.7 µM 0% | [11]; [17] 18% | [11]; at 11.0 µM 0% | [11]; at 33.0 µM -2% | [12]; at 1.2 µM 10% | [12]; at 3.7 µM 3% | [12]; at 11.0 µM 4% | [12]; at 33.0 µM 63% | [12]; at 100.0 µM 24% | [13]; at 1.2 µM -20% | [13]; at 3.7 µM -8% | [13]; at 11.0 µM -18% | [13]; at 33.0 µM -10% | [14]; at 1.2 µM 15% | [14]; at 3.7 µM 35% | [14]; at 11.0 µM 43% | [14]; at 33.0 µM 48% | [15]; [17] 13% | [16]; at 1.2 µM -35% | [16]; at 3.7 µM -30% | [16]; at 11.0 µM -27% | [16]; at 33.0 µM -5%
active: [1]; at 33.0 µM 90% | [1]; at 100.0 µM 93% | [4]; at 100.0 µM 90% | [5]; at 33.0 µM 93% | [5]; [18] 99% | [5]; at 50.0 µM 80.8% | [5]; at 100.0 µM 95% | [6]; [18] 99% | [6]; at 50.0 µM 71.8% | [7]; at 100.0 µM 97% | [8]; [18] 99% | [8]; at 50.0 µM 89.2% | [9]; at 100.0 µM 96% | [10]; [18] 100% | [10]; at 50.0 µM 88.9% | [11]; [18] 99% | [11]; at 50.0 µM 89.2% | [11]; at 100.0 µM 96% | [13]; at 100.0 µM 93% | [14]; at 100.0 µM 91% | [15]; [18] 99% | [15]; at 50.0 µM 81.7% | [16]; at 100.0 µM 93%

COc1cc(C2SCC(=O)N2c2ccc(-c3ccc(-n4c(-c5ccccc5)nc5ccccc5c4=O)cc3)cc2)ccc1O (stereo unspecified)
active: [11]; at 50.0 µM 82.3% | [15]; [18] 76% | [15]; at 50.0 µM 73.7%
inactive: [1]; at 1.2 µM -2% | [1]; at 3.7 µM 0% | [1]; at 11.0 µM 2% | [1]; at 33.0 µM 6% | [1]; at 100.0 µM 16% | [2]; at 1.2 µM -2% | [2]; at 3.7 µM -2% | [2]; at 11.0 µM -1% | [2]; at 33.0 µM -4% | [2]; at 100.0 µM -8% | [3]; at 1.2 µM 3% | [3]; at 3.7 µM 13% | [3]; at 11.0 µM 19% | [3]; at 33.0 µM 27% | [3]; at 100.0 µM 27% | [4]; at 1.2 µM 1% | [4]; at 3.7 µM 1% | [4]; at 11.0 µM 0% | [4]; at 33.0 µM 2% | [4]; at 100.0 µM 28% | [5]; at 1.2 µM -4% | [5]; at 3.7 µM -1% | [5]; [17] -11% | [5]; at 11.0 µM 0% | [5]; at 33.0 µM 8% | [5]; [18] 35% | [5]; at 50.0 µM 58.4% | [5]; at 100.0 µM 21% | [6]; at 1.2 µM 0% | [6]; at 3.7 µM -1% | [6]; [17] -11% | [6]; at 11.0 µM 0% | [6]; at 33.0 µM 2% | [6]; [18] 21% | [6]; at 50.0 µM 34% | [6]; at 100.0 µM 9% | [7]; at 1.2 µM -1% | [7]; at 3.7 µM -1% | [7]; at 11.0 µM 2% | [7]; at 33.0 µM 11% | [7]; at 100.0 µM 25% | [8]; [17] -7% | [8]; [18] 31% | [8]; at 50.0 µM 65% | [9]; at 1.2 µM -2% | [9]; at 3.7 µM -2% | [9]; at 11.0 µM -7% | [9]; at 33.0 µM -14% | [9]; at 100.0 µM -14% | [10]; [17] -9% | [10]; [18] 10% | [10]; at 50.0 µM 25.7% | [11]; at 1.2 µM 1% | [11]; at 3.7 µM 9% | [11]; [17] -14% | [11]; at 11.0 µM 19% | [11]; at 33.0 µM 23% | [11]; [18] 69% | [11]; at 100.0 µM 41% | [12]; at 1.2 µM -2% | [12]; at 3.7 µM -2% | [12]; at 11.0 µM -2% | [12]; at 33.0 µM -2% | [12]; at 100.0 µM 4% | [13]; at 1.2 µM -2% | [13]; at 3.7 µM 1% | [13]; at 11.0 µM 1% | [13]; at 33.0 µM 3% | [13]; at 100.0 µM 20% | [14]; at 1.2 µM -3% | [14]; at 3.7 µM 0% | [14]; at 11.0 µM 0% | [14]; at 33.0 µM 2% | [14]; at 100.0 µM 10% | [15]; [17] -14% | [16]; at 1.2 µM -3% | [16]; at 3.7 µM -1% | [16]; at 11.0 µM 0% | [16]; at 33.0 µM 3% | [16]; at 100.0 µM 7%
